Results: the supplement of paper PMC12636033
± gives the standard deviation of the averaged measurements. Whole data set: some 33,000 sequences, median “E-score (rank enrichment, -0.5 to 0.5)” near -0.0075, cut for the highest 2% near 0.23. Many of the other results were omitted from the sample, so the highest values are more common in it than they were.

These sequences were tested on WT Max(13-93) synthetic (M65Nle) (assay: PBM 8-mer E-score (E-score (rank enrichment, -0.5 to 0.5)); higher = stronger preferential binding).
Description: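 Protein binding microarray (universal PBM chip covering all 10-mers in fixed probe flanks) with chemically synthesized human Max(13-93) bHLH-LZ analogs (not full-length Max) bearing noncanonical residues (hArg, Tha, Aib, Nle at 65) and aromatic Cys staples. Read-out per 8-mer (and its reverse complement): E-score (rank-based enrichment, -0.5 to 0.5) and Z-score of median probe intensity.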

Sequence	PBM 8-mer E-score
CTGCAGAA	-0.039 ± 0.059
AAGCACAA	0.0693 ± 0.08
CCATGGGG	-0.138 ± 0.011
ATCTTGGA	-0.118 ± 0.068
ATGACAAA	0.261 ± 0.11
CAACAGGC	-0.126 ± 0.031
CCGTTCAC	-0.15 ± 0.0062
GAAAACTC	-0.0313 ± 0.025
ATGTTTAA	0.22 ± 0.078
ATCACCCC	0.117 ± 0.11
ATAAGTTA	0.258 ± 0.062
CACGTAGC	0.0038 ± 0.017
GAAGACAA	-0.00129 ± 0.039
AGCACGCA	-5e-06 ± 0.0011
CCAGTGAA	-0.0413 ± 0.11
GCAATGTA	0.0841 ± 0.011
TAAAATAA	0.15 ± 0.0044
CGATGCCC	-0.19 ± 0.045
CAGTTACG	-0.0592 ± 0.044
GACGTGGA	-0.0291 ± 0.023
GCCCGCCC	0.0723 ± 0.054
CGGGTACG	-0.133 ± 0.043
CAGTAACG	-0.0368 ± 0.021
CAAAAACC	0.241 ± 0.035
GTATTATA	0.251 ± 0.046

Sequence	PBM 8-mer E-score
ACCTCCCA	0.00978 ± 0.14
CACGAGGG	0.1535 ± 0.0012
ATGTAACG	0.0739 ± 0.012
CATGCAGG	0.0755 ± 0.026
AGACCTCA	-0.0265 ± 0.028
ACTTGATC	-0.0132 ± 0.16
ACTCGTTA	-0.0291 ± 0.015
ATGCTTTA	0.277 ± 0.0049
TACGAGTA	0.173 ± 0.023
TAGGCACA	0.0603 ± 0.0065
CATGGTCA	0.291 ± 0.031
ACATGCGC	0.0958 ± 0.095
GGCTGCCC	-0.212 ± 0.043
GTTCAGCA	0.0207 ± 0.087
AGAGCTAG	-0.0196 ± 0.051
AACGTACG	0.157 ± 0.067
ACCATTCA	0.233 ± 0.0053
CATGATAA	0.296 ± 0.039
CGTTATCA	0.044 ± 0.015
ATGCATGA	0.244 ± 0.02
ATTATATG	0.176 ± 0.035
ACAAGCCA	-0.0302 ± 0.081
AATACATG	0.243 ± 0.072
AATGTGTG	0.267 ± 0.05
GCATGTTA	0.266 ± 0.075

Sequence	PBM 8-mer E-score
AACCATTC	0.0337 ± 0.04
ATAACACA	0.181 ± 0.095
CAGGATAC	-0.144 ± 0.019
ATGCACAG	0.108 ± 0.0019
TATTATCA	0.2 ± 0.026
ATGTTTGG	0.147 ± 0.042
ACAGGTTA	0.0367 ± 0.075
CTTTGTTA	0.195 ± 0.042
GATAATAA	0.137 ± 0.092
CCGACCCG	-0.101 ± 0.18
CATGGTTA	0.2411 ± 0.0015
CACATAAA	0.106 ± 0.099
AATTAATG	0.166 ± 0.16
AGTAAACG	0.0125 ± 0.018
GTAATGTA	0.0754 ± 0.18
CATAATTA	0.236 ± 0.025
ACATAAAT	0.249 ± 0.026
CGCATGTA	0.0311 ± 0.051
GAAACGGC	0.0668 ± 0.011
AACGTAAA	0.198 ± 0.065
GACTTCTA	-0.0184 ± 0.13
AAGGAGGA	-0.0623 ± 0.0073
ATTCAACC	-0.0085 ± 0.021
AGCGGAGG	-0.124 ± 0.11
GCATGCGC	0.251 ± 0.056

Sequence	PBM 8-mer E-score
ATGGTCCA	-0.0964 ± 0.052
ACATAAAA	0.192 ± 0.085
GTGCCACA	-0.00257 ± 8.5e-05
CAAATACG	0.138 ± 0.086
GATCAACA	-0.0789 ± 0.16
AACGCGTC	-0.0583 ± 0.0094
GGACATCC	-0.188 ± 0.068
ACAGAACG	-0.0169 ± 0.0023
AAAGATAC	0.00254 ± 0.17
CATGCTAG	0.241 ± 0.034
ATGTTTAC	0.243 ± 0.0084
CCTTCTTA	0.0525 ± 0.12
CCTGTGCG	-0.0525 ± 0.063
CGCGACAC	0.045 ± 0.063
ACAATACT	0.117 ± 0.14
CAGTATCG	-0.0719 ± 0.0012
CGCGGACA	-0.102 ± 0.039
CCCATACA	0.0285 ± 0.11
AATAATAG	0.14 ± 0.12
CAATAAAA	0.29 ± 0.011
CAGGAATC	-0.216 ± 0.02
CACATATA	0.301 ± 0.098
ACTCTCTG	-0.0092 ± 0.11
AGCATGTG	0.295 ± 0.0053
ATAAAACA	0.24 ± 0.0041

Sequence	PBM 8-mer E-score
CCGCCCCC	-0.124 ± 0.051
ATAACACC	0.106 ± 0.076
CACGCGAC	0.271 ± 0.066
ATGTAAAA	0.268 ± 0.011
CGTGTCAA	0.0498 ± 0.015
ATTAATGC	0.0772 ± 0.086
AACATGGT	0.052 ± 0.061
GCGTGTTA	0.242 ± 0.043
CAAACATG	0.17 ± 0.13
ACAAATGA	0.104 ± 0.068
ATCTTTCG	0.0243 ± 0.034
ACCTAGCT	-0.036 ± 0.038
CTGAGGAA	-0.111 ± 0.035
AGCCGAGG	-0.103 ± 0.058
ATAACCAG	0.113 ± 0.031
ATGGTGCG	-0.0696 ± 0.06
ACGTGACT	0.282 ± 0.0038
CGCAATGC	-0.0961 ± 0.12
ATGGAACC	-0.166 ± 0.054
CTACATTC	0.0193 ± 0.054
CCATGCGC	0.153 ± 0.069
AGCACGCG	0.258 ± 0.035
GAACCCCC	-0.387 ± 0.031
ATGGAGGC	-0.00616 ± 0.011
CGCCCGTC	-0.106 ± 0.034

Sequence	PBM 8-mer E-score
CCCTCCCA	0.262 ± 0.0086
AGGAGGAC	-0.0293 ± 0.04
AAGTACAA	0.225 ± 0.15
ACGTGATC	0.365 ± 0.03
CAAACAAA	0.0821 ± 0.1
AAAGACAC	0.279 ± 0.032
AGCTTCAA	0.106 ± 0.021
CACAACAA	0.17 ± 0.053
AGCATGCC	0.12 ± 0.022
CAAATTAC	0.177 ± 0.062
AAGAACGA	0.129 ± 0.018
CTAAGTTA	-0.011 ± 0.089
AGATGTAG	0.0391 ± 0.11
AAGAGTAA	0.0887 ± 0.095
ATGTGTTG	0.247 ± 0.035
GCGTTCGA	-0.0763 ± 0.0099
CAAAACCC	0.138 ± 0.027
AACCATGG	0.0463 ± 0.13
CCTCAGGC	-0.057 ± 0.056
AGCATGCA	0.335 ± 0.016
CACACGTG	0.4756 ± 0.0046
AGGGTGTG	0.0713 ± 0.066
CCAGCGGA	-0.175 ± 0.022
TGAATAAA	0.305 ± 0.013
AACAATAC	0.236 ± 0.036

Sequence	PBM 8-mer E-score
GTTTGATA	0.157 ± 0.13
CCGAATCG	-0.0138 ± 0.033
AAAGGTGT	0.103 ± 0.015
GCGTGTGA	0.201 ± 0.034
CCGACGTA	-0.103 ± 0.022
ACCCCGTG	0.0605 ± 0.035
ATAGAGAT	0.0666 ± 0.018
ACCATGGT	-0.00014 ± 0.21
ATCACACG	0.199 ± 0.029
AGACAACT	0.0555 ± 0.044
AGTGCCCC	-0.0153 ± 0.009
AAAACCTA	0.259 ± 0.038
CAGACACG	-0.0764 ± 0.14
CGTTCGTA	0.0244 ± 0.0097
AAGGAGCG	-0.0544 ± 0.078
ACGCACAT	0.267 ± 0.02
TGATCGAA	0.0153 ± 0.063
CCATATCA	0.0654 ± 0.064
TTACTAAA	0.109 ± 0.064
CTGCTAAC	-0.118 ± 0.073
ATAGTCAG	0.0518 ± 0.079
ATTAATAC	0.102 ± 0.0018
